Measurements: the supplement of paper PMC12636033
± gives the standard deviation of the averaged measurements. Over roughly 33,000 sequences, “E-score (rank enrichment, -0.5 to 0.5)” has its median near -0.0028; the highest 2% begin near 0.23. This is one part of a sample in which the highest values are shown more often than they occur.

System: 2Sb-muMax20 (muMax20 with two 1,3-bis(methyl)benzene Cys staples, A13C/A17C and Q88C/A92C, C-terminal Lys)
Test: PBM 8-mer E-score (E-score (rank enrichment, -0.5 to 0.5)); higher = stronger preferential binding
Protocol: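 Protein binding microarray (universal PBM chip covering all 10-mers in fixed probe flanks) with chemically synthesized human Max(13-93) bHLH-LZ analogs (not full-length Max) bearing noncanonical residues (hArg, Tha, Aib, Nle at 65) and aromatic Cys staples. Read-out per 8-mer (and its reverse complement): E-score (rank-based enrichment, -0.5 to 0.5) and Z-score of median probe intensity.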

Sequence | PBM 8-mer E-score
GAAATCCA | -0.0749 ± 0.093
CTATTTCC | 0.259 ± 0.0072
AGACGTGC | -0.124 ± 0.021
ACCGCTAT | -0.0561 ± 0.049
GTTGGGCA | 0.024 ± 0.041
GTATTTTA | 0.0366 ± 0.0083
ATCACCCA | 0.0137 ± 0.037
ACAGTGAG | -0.03 ± 0.013
GTCGATTA | -0.0254 ± 0.015
ACCTTTCC | 0.0327 ± 0.034
ATCCCCCA | -0.171 ± 0.032
GCACCCCA | 0.24 ± 0.031
CACGGCAC | -0.198 ± 0.045
CAAATTGG | 0.0841 ± 0.087
CAGAGGCG | -0.0537 ± 0.004
GAGGGGCA | 0.0724 ± 0.043
ACGCATAA | 0.17 ± 0.01
CGGCGGGA | -0.205 ± 0.01
AGTGTGGC | -0.0951 ± 0.025
ACAAAATG | 0.238 ± 0.039
CTATGCCA | 0.0722 ± 0.02
AGATGCGC | 0.0628 ± 0.014
CGTTGCTA | 0.237 ± 0.019
GTAGCTAC | 0.0481 ± 0.06
AATTTGGG | 0.29 ± 0.015

Sequence | PBM 8-mer E-score
AAATAACG | 0.273 ± 0.017
ACCTCGAC | -0.178 ± 0.084
CACTAATA | 0.113 ± 0.031
GGTTCCAC | -0.0645 ± 0.035
CGTATCTA | -0.126 ± 0.083
ATAGAAAC | 0.0134 ± 0.036
TCCCCTAA | 0.196 ± 0.03
ACGTGAGC | 0.0717 ± 0.062
GGTTGTTA | 0.116 ± 0.038
ATATATAC | 0.289 ± 0.038
GCCCACAC | 0.0967 ± 0.059
ACTAGCCT | 0.134 ± 0.035
CGGGAGGC | -0.24 ± 0.032
CCACGTAG | -0.0491 ± 0.031
AAATATAT | 0.313 ± 0.02
AATGAACA | 0.129 ± 0.016
ACCCCAAG | 0.271 ± 0.016
CCATATGC | 0.125 ± 0.064
CCACGTGG | 0.46 ± 0.0066
CTCCGTCC | -0.114 ± 0.018
TAGCTACA | 0.0611 ± 0.017
AGAGGCCC | -0.0713 ± 0.025
ATCTCCAA | 0.107 ± 0.026
AACAATGG | 0.0925 ± 0.024
AGTAGGGC | 0.0716 ± 0.0035

Sequence | PBM 8-mer E-score
GGGCTTAA | 0.0764 ± 0.033
AATATATT | 0.24 ± 0.054
CACTCCGG | -0.0338 ± 0.0072
AGTACGTA | 0.183 ± 0.018
TCTCCCCA | 0.164 ± 0.047
GAATTATA | 0.141 ± 0.061
ATGATCCG | -0.186 ± 0.035
CCGACGGC | -0.2 ± 0.038
CCGATCAG | -0.247 ± 0.028
AGCGCCTG | -0.212 ± 0.01
AGGTAGCG | -0.0415 ± 0.0036
AGAAATGA | -0.0864 ± 0.0095
ACCACGTC | -0.01627 ± 2.1e-05
AACTATAA | 0.102 ± 0.024
TGTGCACA | -0.0483 ± 0.071
AACGTGGT | 0.224 ± 0.05
AAGCCGTG | -0.228 ± 0.057
ACCCATAA | 0.25 ± 0.023
AAAAGGCA | 0.0454 ± 0.064
ACTCTTTG | 0.0269 ± 0.0091
CAAACAAA | 0.0981 ± 0.0047
GGGCCAGA | -0.122 ± 0.054
CGTCCGTC | -0.11 ± 0.051
CGAAGGCC | -0.212 ± 0.015
AACAAGTC | 0.232 ± 0.0046

Sequence | PBM 8-mer E-score
ATAACCTC | 0.175 ± 0.016
AATGGGTA | 0.039 ± 0.0031
AGTAATAC | -0.0436 ± 0.038
AAGATCTT | 0.257 ± 0.052
GTAAGTTA | 0.0157 ± 0.033
AAAATTTC | 0.0563 ± 0.036
AGTCATTG | 0.264 ± 0.034
CGCATTAA | 0.0701 ± 0.0015
ATACTAAC | 0.191 ± 0.016
CTCAGGTA | -0.158 ± 0.024
AATAGAGC | 0.0926 ± 0.04
TAAACTAA | 0.233 ± 0.028
ATCAGCCG | -0.223 ± 0.0056
ACATGTTG | 0.289 ± 0.023
AACGTGGG | 0.196 ± 0.0051
AAAGCGCA | 0.0962 ± 0.09
CATTGTAG | 0.033 ± 0.059
ATAATTTG | 0.132 ± 0.036
ATCAAACG | -0.0315 ± 0.075
TTGTACAA | 0.29 ± 0.033
ATCCACCG | -0.1554 ± 0.001
ATCGACGC | 0.0538 ± 0.027
CCAACAGC | -0.068 ± 0.0017
CTTAATGC | 0.234 ± 0.011
GCATAGTA | 0.234 ± 0.05

Sequence | PBM 8-mer E-score
ACTAATAG | 0.261 ± 0.027
GCACAACA | 0.263 ± 0.066
CCAGGTGA | -0.197 ± 0.057
TGATTGCA | 0.2879 ± 0.0004
TTCCCAAA | 0.0153 ± 0.013
ATATCCCG | 0.0587 ± 0.04
AAACGTGG | 0.0929 ± 0.011
AGCAGACA | -0.0463 ± 0.0083
CTATTTAA | -0.0132 ± 0.0071
ACGTGGTA | 0.216 ± 0.024
AAACAGAT | -0.0777 ± 0.083
ATAAATAA | 0.111 ± 0.012
CGGTATTA | -0.1001 ± 0.00022
ACAGATTC | 0.111 ± 0.028
CCACGCGG | 0.323 ± 0.026
GTATGAGA | 0.0453 ± 0.12
ACATGTAC | 0.309 ± 0.014
AACGCCGT | -0.116 ± 0.032
CTAACACA | -0.028 ± 0.069
ACACATGG | 0.145 ± 0.08
GCGTGTTA | 0.0351 ± 0.018
TTAGATAA | 0.113 ± 0.021
CCAAATGG | -0.0949 ± 0.091
CATGTAGC | 0.084 ± 0.043
ACGTGGTG | 0.316 ± 0.034

Sequence | PBM 8-mer E-score
ATTACAAC | 0.1 ± 0.033
ATCGGGAG | -0.0438 ± 0.039
ACGCGCGT | 0.3355 ± 0.0029
ATGGGGTA | 0.249 ± 0.034
ATTAAGTG | 0.122 ± 0.011
TAAGTGTA | -0.00771 ± 0.18
CCCAACTA | 0.242 ± 0.0045
AATCACAG | -0.0581 ± 0.1
AGTACCCC | 0.129 ± 0.038
CACGTGCC | 0.377 ± 0.015
CGGCAAAG | -0.127 ± 0.016
ACGGAAGA | -0.0282 ± 0.0086
GAGCCAAA | -0.057 ± 0.017
TCGTGAAA | -0.2052 ± 0.00053
ACATTCCA | -0.0113 ± 0.025
AACAAATA | 0.269 ± 0.024
CCAATTAA | 0.159 ± 0.045
AATGCATA | 0.155 ± 0.01
AGGCACAG | -0.103 ± 0.026
ATTGATTA | 0.0825 ± 0.032
TATCATAA | 0.181 ± 0.012
CCGAGAGC | -0.304 ± 0.02
ACCTTGCA | 0.0732 ± 0.0055
CGAGTTAA | 0.0575 ± 0.082
GTCGCGAC | 0.291 ± 0.0036

Sequence | PBM 8-mer E-score
CAGCGCGA | -0.0207 ± 0.052
ACATATAC | 0.137 ± 0.0056
ACTACTGA | -0.123 ± 0.021
AAGGCACT | 0.0491 ± 0.026
ACGCAGCA | -0.0676 ± 0.011
CCCCCTCC | -0.0384 ± 0.17
ACCCCATG | 0.253 ± 0.019
CGTTCTAA | 0.032 ± 0.071
ATAGGGGA | 0.18 ± 0.0034
ATCGGTGG | -0.0489 ± 0.0043
ATTCCCCA | 0.345 ± 0.0051
ACATGTGG | 0.246 ± 0.04
ACCCGCCG | 0.0869 ± 0.081
AAGCCTGA | -0.17 ± 0.034
ACGGCCAA | -0.0314 ± 0.0051
AGCAGAGG | -0.0143 ± 0.0075
GGAATGTA | 0.0875 ± 0.012
ACATGCAC | 0.0993 ± 0.062
CGGCGCCG | -0.0151 ± 0.033
CTCAATTA | 0.0698 ± 0.043
ACCACCCA | 0.073 ± 0.062
AACAAGTA | -0.0361 ± 0.0029
ATAAAAGC | 0.113 ± 0.0099
GGGCAGAC | -0.0224 ± 0.074
AACACTAG | 0.193 ± 0.0046

Sequence | PBM 8-mer E-score
ACAGAAAC | 0.126 ± 0.0055
CATCTACA | 0.137 ± 0.025
AAAATCCA | 0.232 ± 0.0091
GCTAGAAA | 0.197 ± 0.055
CAACATGA | 0.232 ± 0.044
AAATAATG | 0.2315 ± 0.002
AATTAAAG | 0.133 ± 0.025
GTTTGAGA | -0.0465 ± 0.092
CGACCAAG | -0.128 ± 0.0088
ACGTGTGA | 0.0598 ± 0.014
CACGTATA | 0.0602 ± 0.053
CATATGGA | 0.0953 ± 0.063
ACTTACTC | 0.0212 ± 0.036
GATCAACA | -0.139 ± 0.023
AATCACGA | -0.0273 ± 0.0012
AGTGTTGG | 0.043 ± 0.048
AGACCGCC | -0.0551 ± 0.0086
CACATCGG | -0.0961 ± 0.052
CATTGCCA | -0.0459 ± 0.045
AATCCCCG | 0.0673 ± 0.076
TACTTTCA | 0.0779 ± 0.057
TGCCCCAA | 0.304 ± 0.012
GGACACGA | -0.122 ± 0.0082
ACGCATAG | -0.0652 ± 0.023
GTATATTA | 0.188 ± 0.012

Sequence | PBM 8-mer E-score
AGGAGGGG | 0.297 ± 0.06
ATTAAATA | 0.208 ± 0.023
AAGTTAAC | 0.233 ± 0.052
CACCCATA | 0.21 ± 0.0057
AATATACT | 0.0704 ± 0.03
ACTAAAGT | 0.0154 ± 0.055
CCCCACCG | 0.11 ± 0.1
CATGCAAC | 0.247 ± 0.027
CAATCACA | 0.0918 ± 0.051
ACGTCAAA | 0.148 ± 0.052
GACTCTTA | 0.151 ± 0.032
CTCTCCAG | -0.198 ± 0.013
GGACAGAC | -0.211 ± 0.04
GGACAAAA | 0.0253 ± 0.017
CGATTGCA | -0.00806 ± 0.061
ACAATAAA | 0.157 ± 0.082
AAAGCAAC | 0.0449 ± 0.04
AATACGAG | 0.239 ± 0.016
GGGAATAC | 0.0722 ± 0.022
